Each structure is given as a SMILES string. This is part of a sample that, as a whole, favours compounds with a hit. Of some 83,000 tested, about 20% had one in any assay.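 Single-concentration screen, 48 h exposure, 96-well plates. Endpoint: percent growth. Below 10 = active.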 Unmarked numbers belong to inactive results. Calls of active or inactive are those of the source.

Among the test systems are NCI-H23 lung; NCI-H226 lung; NCI-H322M lung; HOP-62 NSCLC; NCI-H460 lung; HOP-92 NSCLC; NCI-H522 lung; 786-0 renal; COLO 205 colon; DU-145 prostate; K-562 leukemia; MALME-3M melanoma; MDA-MB-231 breast; RXF 393 renal; SF-268 CNS; SF-295 CNS; SF-539 CNS; UACC-257 melanoma; M14 melanoma; A549/ATCC NSCLC.
Holding throughout (test): NCI-60 one-dose screen, 48 h (100 = growth as untreated, 0 = no growth, -100 = all killed)
Settings in all cases: 10 µM unless noted

Turning to `COc1ccc(-c2cc(-c3ccc(N(C)C)cc3)nc(NC(=O)c3cccnc3)n2)cc1`, the growth is 105% in the test on NCI-H23 lung; 98.8% in the test on NCI-H226 lung; 93% in the test with NCI-H322M lung; 100% with HOP-62 NSCLC; 96.1% in the test on NCI-H460 lung; 124% in the test with HOP-92 NSCLC. For the same compound, the growth in the test with NCI-H522 lung is 93%; in the test with 786-0 renal, 103%; with COLO 205 colon, 104%; with DU-145 prostate, 99.5%; in the test with K-562 leukemia it was 93.3%; in the test with MALME-3M melanoma it was 120%. The growth is 93.8% in the test on MDA-MB-231 breast; 107% in the test with RXF 393 renal; 90.6% in the test with SF-268 CNS; 104% with SF-295 CNS; 94.3% with SF-539 CNS; 120% in the test with UACC-257 melanoma. Besides, the growth with M14 melanoma was 124%.

As for `CCN1CCN(CCOc2ccc(CNc3ccc4nc(CCC5CCCCC5)[nH]c4c3)cc2)CC1`, the growth was 75.6% in the test on NCI-H23 lung; 38.9% in the test on NCI-H226 lung; 66.1% with NCI-H322M lung; 50.4% in the test on HOP-62 NSCLC; 42.8% in the test with NCI-H460 lung; 22.4% in the test with HOP-92 NSCLC. The growth is 32% with NCI-H522 lung; -11.7% (active) in the test on 786-0 renal; -74.3% (active) in the test with COLO 205 colon; 50.3% in the test with DU-145 prostate; 6.76% (active) in the test on K-562 leukemia; -88.2% (active) in the test with MALME-3M melanoma. The growth in the test on MDA-MB-231 breast is -31.4% (active); in the test on RXF 393 renal it was 28.2%; with SF-268 CNS, 54.4%; in the test with SF-295 CNS, 48%; in the test on SF-539 CNS, -87.1% (active); with UACC-257 melanoma, -69.4% (active).

With `COc1ccc(CNc2ccc3nc(CCC4CCCCC4)[nH]c3c2)cc1`, the growth in the test with NCI-H23 lung is 77.5%; in the test on NCI-H226 lung it was 73.8%; in the test with NCI-H322M lung it was 91.2%; with HOP-62 NSCLC, 75.8%; with NCI-H460 lung, 88.6%; with HOP-92 NSCLC, 38.3%. For the same compound, the growth is 67.1% in the test with NCI-H522 lung; 62.7% in the test with 786-0 renal; -23.9% (active) with COLO 205 colon; 83.4% with DU-145 prostate; 19.6% in the test on K-562 leukemia; 59.4% with MALME-3M melanoma. In addition, the growth was 79.7% in the test on MDA-MB-231 breast; 74.2% in the test on RXF 393 renal; 71.4% in the test on SF-268 CNS; 91% in the test with SF-295 CNS; 76.4% with SF-539 CNS; 75.3% with UACC-257 melanoma. For the same compound, the growth with M14 melanoma is 75.7%.

Consider `O=C(Nc1ccc2[nH]ncc2c1)c1csc(Nc2ccccc2)n1`, for which the growth in the test on NCI-H23 lung was 47.3%; in the test with NCI-H226 lung, 67.2%; in the test with NCI-H322M lung, 46.5%; in the test with HOP-62 NSCLC, 50.7%; with NCI-H460 lung, 11.9%; in the test on HOP-92 NSCLC, 77.9%. Also, the growth in the test with NCI-H522 lung is 17.5%; in the test with 786-0 renal, 38.9%; in the test with COLO 205 colon, 33.2%; in the test with DU-145 prostate it was 21.4%; with K-562 leukemia it was 20.7%; in the test on MALME-3M melanoma, 69%. In addition, the growth is 58.5% in the test with MDA-MB-231 breast; 12.9% in the test with RXF 393 renal; 56.6% in the test on SF-268 CNS; 22.6% with SF-295 CNS; 22.5% in the test on SF-539 CNS; 77.2% with UACC-257 melanoma. Besides, the growth in the test with M14 melanoma was 24.5%.

For `CCCNNC(=O)c1ccc(CNC(=O)/C=C/c2ccccc2)cc1`, the growth in the test on NCI-H23 lung is 50.3% [2.5 µM]; with NCI-H226 lung it was 73.4% [2.5 µM]; in the test with NCI-H322M lung, 34.5% [2.5 µM]; in the test with HOP-62 NSCLC it was 20.3% [2.5 µM]; in the test with NCI-H460 lung, 40.2% [2.5 µM]; with HOP-92 NSCLC, 25.6% [2.5 µM]. The growth with NCI-H522 lung was 38.3% [2.5 µM]; in the test with A549/ATCC NSCLC, 34.8% [2.5 µM]; with 786-0 renal it was 33.1% [2.5 µM]; in the test on COLO 205 colon, -16.5% [2.5 µM] (active); in the test on DU-145 prostate, 37% [2.5 µM]; with K-562 leukemia, 15% [2.5 µM]. The growth is 30.1% [2.5 µM] in the test with MALME-3M melanoma; 55.7% [2.5 µM] with MDA-MB-231 breast; 1.56% [2.5 µM] (active) with RXF 393 renal; 52.6% [2.5 µM] in the test with SF-268 CNS; 33.3% [2.5 µM] in the test with SF-295 CNS; 44.2% [2.5 µM] in the test on SF-539 CNS. Besides, the growth in the test with UACC-257 melanoma was 24.1% [2.5 µM]; in the test on M14 melanoma it was 29.9% [2.5 µM].

As to `O=C(OCC(O)C(=O)NC12CC3CC(CC(C3)C1)C2)c1cccc(Br)c1` (stereo not drawn), the growth was 103% in the test with NCI-H23 lung; 97.5% in the test on NCI-H226 lung; 102% with NCI-H322M lung; 96.9% in the test on HOP-62 NSCLC; 108% with NCI-H460 lung; 90.1% with HOP-92 NSCLC. Further, the growth is 91.9% with NCI-H522 lung; 102% in the test with 786-0 renal; 105% in the test with COLO 205 colon; 105% in the test on DU-145 prostate; 89.4% in the test with K-562 leukemia; 101% in the test on MALME-3M melanoma. Further, the growth with MDA-MB-231 breast is 92%; in the test on RXF 393 renal it was 110%; in the test on SF-268 CNS, 103%; with SF-295 CNS it was 96.9%; with SF-539 CNS, 96.2%; in the test on UACC-257 melanoma, 91.1%. The growth in the test on M14 melanoma is 95.5%.

Turning to `CCOC(=O)C1=C(C)N(C)C(=O)N(C)C1c1ccccc1` (stereo not drawn), the growth in the test on NCI-H23 lung is 96.7%; in the test on NCI-H226 lung it was 93.3%; in the test on NCI-H322M lung it was 98.6%; in the test on HOP-62 NSCLC, 81.7%; in the test with NCI-H460 lung it was 101%; in the test on HOP-92 NSCLC, 78.5%. For the same compound, the growth was 86.9% in the test with NCI-H522 lung; 100% in the test with 786-0 renal; 98.5% in the test with COLO 205 colon; 107% in the test with DU-145 prostate; 82.2% in the test with K-562 leukemia; 87.2% with MALME-3M melanoma. Besides, the growth in the test on MDA-MB-231 breast is 97.3%; in the test on RXF 393 renal, 105%; in the test with SF-268 CNS, 108%; in the test with SF-295 CNS it was 90.6%; in the test with SF-539 CNS, 91.4%; with UACC-257 melanoma, 92.5%. Further, the growth in the test with M14 melanoma was 94.2%.

These data come from PubChem BioAssay (NCI).
